Sampled rows, rich in hits. Any-hit rate of the full collection: about 7.5%.
FLuc modulator – qHTS profiling assay for firefly luciferase inhibitor/activator using purifed enzyme and Km concentrations of substrates (counterscreen for miR-21 project) | Luciferin 4-monooxygenase (Photinus pyralis), P08659 | purified FLuc, Km substrates, luminescence inhibition | Potency, µM (highest dose often 57.5 µM), hits mostly inhibitors | 360,000 compounds, 6.9% hits | AID 588342, 2011; also: nearly all actives have a fitted effect of over 55% in size
Target sequence (P08659 whole entry, looked up): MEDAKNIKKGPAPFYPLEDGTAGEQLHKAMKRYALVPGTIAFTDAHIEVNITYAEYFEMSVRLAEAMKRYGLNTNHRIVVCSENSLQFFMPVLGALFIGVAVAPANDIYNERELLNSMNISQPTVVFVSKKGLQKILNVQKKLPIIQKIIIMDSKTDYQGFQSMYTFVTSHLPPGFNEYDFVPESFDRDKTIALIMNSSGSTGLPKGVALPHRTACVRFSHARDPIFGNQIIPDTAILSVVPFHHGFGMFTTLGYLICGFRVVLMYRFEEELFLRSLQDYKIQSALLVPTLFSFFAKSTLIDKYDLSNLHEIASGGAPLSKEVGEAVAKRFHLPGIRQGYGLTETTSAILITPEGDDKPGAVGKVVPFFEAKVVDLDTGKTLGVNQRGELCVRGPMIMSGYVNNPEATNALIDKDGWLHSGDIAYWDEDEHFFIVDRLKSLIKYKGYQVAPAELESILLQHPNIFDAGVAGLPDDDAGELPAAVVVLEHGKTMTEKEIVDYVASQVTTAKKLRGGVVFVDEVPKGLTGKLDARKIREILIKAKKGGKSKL
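Biochemical qHTS of compounds, final roughly 60 µM downward over six points, against 10 nM purified firefly luciferase using Km concentrations of substrates (10 uM D-luciferin, 10 uM ATP) in Tris acetate pH 7.5 buffer; luminescence output.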
Rab9 promoter act – qHTS Assay for Rab9 Promoter Activators. Huh7 Rab9 promoter-luciferase reporter, luminescence, 24 h. 320,000 compounds, 2.8% hits. Potency, µM (highest dose often 9.22 µM), hits mostly activators; also: nearly all actives have a fitted effect of over 60% in size
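Steps: seed 1500 Huh7 Rab9-luc cells per well, rest 2 h at 37 °C; add compound in DMSO; incubate 24 h; add luciferase reagent, 10 min ambient; read luminescence.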
SMN2 splice up – qHTS Assay for Enhancers of SMN2 Splice Variant Expression; AID 1458, 2008; Potency, µM (doses to about 46.1 µM), actives largely listed as activators; HEK293 SMN2-luciferase splicing reporter, luminescence, 30-36 h; 210,000 compounds, 2.8% hits; also: nearly all actives have a fitted effect of over 55% in size
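qHTS luciferase splicing reporter: luminescence rises when SMN2 exon 7 is included in transfected HEK293 cells. Compound exposure lasted 30-36 h at 37C, with 4.5 mM final sodium butyrate as control, followed by a ONE-Glo read.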
KinaseGlo FLuc – Counterscreen for Luciferase (Kinase-Glo TM) Inhibition; Potency, µM (series often up to 38.3 µM), actives largely listed as inhibitors; 200,000 compounds, 0.28% hits; Kinase-Glo luciferase, ATP luminescence, 8 min; also: nearly all actives have a fitted effect of over 60% in size
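Light output from Kinase-Glo luciferase with luciferin and 10 uM ATP in 50 mM imidazole pH 7.2, KCl, MgCl2, Tween 20, BSA; compound pin-delivered, 8-min ambient incubation, then luminescence read.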
NPC1 prom act – qHTS Assay for NPC1 Promoter Activators; Huh7 NPC1 promoter luciferase reporter, 24 h; Potency, µM (titrated, usually from 9.22 µM), most hits filed as activators; 320,000 compounds, 2.4% hits; also: nearly all actives have a fitted effect of over 60% in size
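Huh7 reporter cells (NPC1 promoter driving luciferase) are dosed with compound for 24 h at 37 °C, 5% CO2; luciferase detection reagent is then added and luminescence measured after 10 min at ambient temperature.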
ELG1 genotox – qHTS screen for small molecules that induce genotoxicity in human embryonic kidney (HEK293T) cells expressing luciferase-tagged ELG1 | HEK293T ELG1-luciferase reporter, luminescence, 16 h | 330,000 compounds, 1.3% hits | Potency, µM (top dose mostly 46 µM), hits mostly activators; also: nearly all actives have a fitted effect of over 60% in size
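Reporter readout depends on ELG1 protein level, which increases with genetic stress. After 16 hr compound exposure at 37 °C, luciferase activity was quantified using ONE-Glo.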
Hits are given with their value. Calls follow the shape of the dose curve; as a rule, active = well fitted curve in the direction sought with a large enough effect; inconclusive = small, poorly fitted or top-dose-only effect, or another doubt; inactive = no such curve, though single readings can be large; an effect the other way counts as inactive or inconclusive.

How did O=C(Oc1cc2oc(=O)c3c(c2cc1Cl)CCCC3)c1cccs1 do in these assays?
FLuc modulator: inactive; Rab9 promoter act: inactive; SMN2 splice up: inactive; KinaseGlo FLuc: inactive; NPC1 prom act: inactive; ELG1 genotox: inactive

What do the screens show for `Nc1ccccc1N=Cc1ccc(-c2cccc(Cl)c2)o1`?
FLuc modulator: 3µM; Rab9 promoter act: 3.2µM; KinaseGlo FLuc: inactive; NPC1 prom act: 2.8µM; ELG1 genotox: inactive

What do the screens show for `Cc1cccc(N=CC=C2OC(C)(C)C(C)(C)O2)c1`?
FLuc modulator: inconclusive; Rab9 promoter act: inactive; SMN2 splice up: inactive; KinaseGlo FLuc: inactive; NPC1 prom act: inactive; ELG1 genotox: inactive

Results for O=C(Nc1nc2ccccc2s1)C1CCCO1 (configuration not stated) ?
FLuc modulator: 15µM; Rab9 promoter act: inconclusive; SMN2 splice up: 13µM; KinaseGlo FLuc: inactive; NPC1 prom act: 1.1µM; ELG1 genotox: 5.8µM

How did COc1ccc(Nc2ncnc3c2nc2n3CCCC2)cc1Cl do in these assays?
FLuc modulator: 19µM

How did CSCC[C@H](NC(=O)[C@@H]1Cc2ccccc2CN1)C(=O)Nc1ccc2c(c1)OCCO2 do in these assays?
FLuc modulator: 15.1µM; Rab9 promoter act: inconclusive; NPC1 prom act: inconclusive; ELG1 genotox: inconclusive

How did CCn1c(C)nc2cc(NC(=O)Nc3cccc(C(C)=O)c3)ccc21 do in these assays?
FLuc modulator: 1.5µM; Rab9 promoter act: inconclusive; NPC1 prom act: 2.8µM; ELG1 genotox: inactive

What do the screens show for `COc1ccc2oc(-c3cccc(NC(=O)c4ccc(C#N)cc4F)c3)nc2c1`?
FLuc modulator: inactive; SMN2 splice up: inactive

How did COc1ccc(OC)c(NC(=O)c2cc3c(=O)n4cccc(C)c4nc3n2C)c1 do in these assays?
FLuc modulator: inactive

Results for O=C(Nc1ccc2oc(-c3ccccc3)nc2c1)c1ccc2c(c1)OCCO2 ?
FLuc modulator: 5.4µM; Rab9 promoter act: inactive; SMN2 splice up: inactive; KinaseGlo FLuc: inactive; NPC1 prom act: inactive; ELG1 genotox: inactive

How did O=C(/C=C/c1ccc([N+](=O)[O-])cc1)NCCN1C(=O)S/C(=C\c2ccc(F)cc2)C1=O do in these assays?
FLuc modulator: inactive; Rab9 promoter act: inactive; SMN2 splice up: inactive; KinaseGlo FLuc: inactive; NPC1 prom act: inactive; ELG1 genotox: inactive

How did O=c1oc2cc(OCCO)ccc2c2c1CCCC2 do in these assays?
FLuc modulator: inactive; Rab9 promoter act: inactive; NPC1 prom act: inactive; ELG1 genotox: inactive

What do the screens show for `COc1ccc(-c2cc3nc(C)cc(C)n3n2)cc1`?
FLuc modulator: 7.57µM; Rab9 promoter act: 3.55µM; SMN2 splice up: 10µM; KinaseGlo FLuc: inactive; NPC1 prom act: 3.16µM; ELG1 genotox: inconclusive

Results for Cc1cccc(NC(=O)Nc2ccc(Br)cc2)n1 ?
FLuc modulator: inactive; Rab9 promoter act: inconclusive; SMN2 splice up: inactive; NPC1 prom act: inactive; ELG1 genotox: inactive

Results for CCN1C(=S)SC(=O)C1=C1C=C(C)N(CCOC)C(C)=C1 ?
FLuc modulator: 2.4µM; Rab9 promoter act: 0.79µM; SMN2 splice up: inconclusive; KinaseGlo FLuc: inactive; NPC1 prom act: 0.4µM; ELG1 genotox: 1.6µM

How did COCCn1c(C)cc(C(=O)COC(=O)c2ccc[nH]c2=O)c1C do in these assays?
FLuc modulator: 3µM; Rab9 promoter act: inconclusive; SMN2 splice up: inactive; KinaseGlo FLuc: inactive; NPC1 prom act: inconclusive; ELG1 genotox: inconclusive

Results for Cc1ccc2nc(C(O)C(O)c3nc4ccc(C)cc4[nH]3)[nH]c2c1 (configuration not stated) ?
FLuc modulator: 10.7µM; Rab9 promoter act: inactive; SMN2 splice up: inactive; KinaseGlo FLuc: inactive; NPC1 prom act: inactive; ELG1 genotox: inconclusive

How did Cc1nc(SCc2ccc(C#N)cc2)n[nH]1 do in these assays?
FLuc modulator: inactive; Rab9 promoter act: inactive; NPC1 prom act: inactive; ELG1 genotox: inactive

What do the screens show for `Cc1ccc2occ(/C=C/C(=O)c3ccccc3O)c(=O)c2c1`?
FLuc modulator: inconclusive; Rab9 promoter act: inactive; SMN2 splice up: inactive; KinaseGlo FLuc: inactive; NPC1 prom act: inconclusive; ELG1 genotox: inactive

How did CCCC(=O)Nc1ccc(-c2csc(-c3cccnc3)n2)cc1 do in these assays?
FLuc modulator: inconclusive; Rab9 promoter act: inconclusive; NPC1 prom act: inactive; ELG1 genotox: inactive

Results for O=C(O)CCc1ccc(S(=O)(=O)Nc2ccccc2C(=O)NCCc2ccccc2)cc1 ?
FLuc modulator: 19µM; Rab9 promoter act: 3.16µM; NPC1 prom act: 2.24µM; ELG1 genotox: inconclusive

What do the screens show for `NC(=O)CSc1nnc(NC(=O)c2ccc(S(=O)(=O)N3CCOCC3)cc2)s1`?
FLuc modulator: inconclusive; Rab9 promoter act: inactive; NPC1 prom act: inactive; ELG1 genotox: inactive

How did N#C/C(=C\c1ccc(F)cc1)C(=O)Nc1ccccn1 do in these assays?
FLuc modulator: 12µM; Rab9 promoter act: inactive; NPC1 prom act: inactive; ELG1 genotox: inactive

What do the screens show for `CC(=O)Oc1ccc(/C=N/NC(=O)c2ccc(N(C)S(=O)(=O)c3ccccc3)cc2)cc1`?
FLuc modulator: 15.1µM; Rab9 promoter act: inactive; NPC1 prom act: inactive; ELG1 genotox: inactive

How did Cc1ccc(SCc2cn3cc(Cl)ccc3n2)cc1 do in these assays?
FLuc modulator: 13µM; Rab9 promoter act: inconclusive; NPC1 prom act: inconclusive; ELG1 genotox: inactive

What do the screens show for `CCN(CC(=O)NC1CCS(=O)(=O)C1)C(C)C(=O)Nc1ccc(F)cc1` (configuration not stated)?
FLuc modulator: inactive; Rab9 promoter act: inactive; NPC1 prom act: inactive; ELG1 genotox: inactive

Results for COC(=O)c1ccc(-c2cc3onc(-c4ccccc4)c3c(=O)n2C)cc1 ?
FLuc modulator: 4.26µM; Rab9 promoter act: inactive; NPC1 prom act: inconclusive; ELG1 genotox: inconclusive

Results for Cn1c(=O)c2sccc2n2c(CCC(=O)NCc3ccc(F)cc3)nnc12 ?
FLuc modulator: inactive; SMN2 splice up: inactive

How did Cc1ccc(C(=O)/C=C/c2ccccc2[N+](=O)[O-])cc1 do in these assays?
FLuc modulator: 8.5µM; Rab9 promoter act: inconclusive; SMN2 splice up: inactive; KinaseGlo FLuc: inactive; NPC1 prom act: inactive; ELG1 genotox: inconclusive
